Tau fibril FP: qHTS for Inhibitors of Tau Fibril Formation, Fluorescence Polarization | Potency, µM (doses to about 57.7 µM), inactives show top-dose activity, negative = inhibition, usual class: inhibitors | Microtubule-associated protein tau (Homo sapiens), P10636 | AID 1468, 2008 | 0.39% of 280,000 active | K18 P301L tau heparin fibrillization, Alexa594 FP, 6 h; further: potency means the concentration at half of the fitted maximal effect; nearly all actives have a fitted effect of over 55% in size
Target sequence (P10636 561-689 P618L limits assumed): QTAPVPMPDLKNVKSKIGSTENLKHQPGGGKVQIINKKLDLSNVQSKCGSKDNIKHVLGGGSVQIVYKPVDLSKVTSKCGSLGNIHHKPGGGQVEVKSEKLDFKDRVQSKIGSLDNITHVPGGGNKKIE
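Compound effects on tau fibrillization are measured by Alexa 594 fluorescence polarization (ex 555, em 632 nm). K18 P301L tau is used at 15 uM with 0.24 uM labeled tracer, and 20 uM heparin induces aggregation over 6 hr at 37 C.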
Tau ThT inhib: qHTS for Inhibitors of Tau Fibril Formation, Thioflavin T Binding. 2.1% of 270,000 active. recombinant tau K18 P301L, heparin-induced fibrillization, ThT fluorescence. Potency, µM (highest dose often 57.4 µM), for inactives: at the top dose activity, negative = inhibition, actives largely listed as inhibitors; further: potency means the concentration at half of the fitted maximal effect; nearly all actives have a fitted effect of over 55% in size
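Aggregation was driven by heparin (20 uM final) acting on recombinant tau […] bearing P301L in 100 mM sodium acetate pH 7; fibrils were detected with Thioflavin T.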
Tau fluor cs: Counterscreen qHTS for Inhibitors of Tau Fibril Formation, Fluorescence Polarization; 0.93% of 280,000 active; tau K18 P301L (four-repeat tau fragment) Alexa594 fluorescence, heparin fibrillization; Potency, µM (series often up to 57.7 µM), inactives show at the highest dose activity change, negative = decrease; further: potency means the concentration at half of the fitted maximal effect; nearly all actives have a fitted effect of over 55% in size
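Human K18 P301L tau (15 uM unlabeled plus 0.24 uM Alexa 594-labeled, final) in 100 mM sodium acetate pH 7 was mixed with compound and 20 uM heparin and incubated 6 hr at 37 C.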
Coupling enz: qHTS Assay for Inhibitors of Fructose-1,6-bisphosphate Aldolase from Giardia Lamblia: Coupling assay counterscreen | activity change, negative = inhibition, % at 58.2 µM, hits read low | coupling enzyme system counterscreen, AmpLite Red fluorescence | 0.67% of 290,000 active; in the data active means activity change below about -30%
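Fluorescence at 525 nm excitation and 598 nm emission measured inhibition of the coupled detection system without aldolase. Compounds (at 57.5 uM final) were preincubated 10 min at room temperature with coupling enzyme reagent before a 20 min substrate/AmpLite Red step.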
G9a inh: qHTS Assay for Inhibitors of Histone Lysine Methyltransferase G9a; Histone-lysine N-methyltransferase EHMT2 (Homo sapiens), Q96KQ7; G9a H3K9 monomethylation, AlphaScreen, 2 h; Potency, µM (highest dose often 102 µM), inactives show at the top dose activity, negative = inhibition, most hits filed as inhibitors; 8.8% of 350,000 active; further: potency means the concentration at half of the fitted maximal effect; nearly all actives have a fitted effect of over 75% in size
Target sequence (Q96KQ7 913-1193 limits assumed): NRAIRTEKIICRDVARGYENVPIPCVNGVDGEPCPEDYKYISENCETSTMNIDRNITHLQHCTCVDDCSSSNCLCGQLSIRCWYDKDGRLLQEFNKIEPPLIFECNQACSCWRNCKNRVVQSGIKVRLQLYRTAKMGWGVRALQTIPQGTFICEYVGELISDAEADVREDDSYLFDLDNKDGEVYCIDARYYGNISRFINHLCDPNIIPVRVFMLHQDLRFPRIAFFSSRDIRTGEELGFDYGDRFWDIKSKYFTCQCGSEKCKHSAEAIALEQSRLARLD
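G9a (20 nM) was preincubated 15 min with compound, then reacted 2 h at room temperature with 500 nM biotin-H3K9 peptide and 20 µM SAM. Monomethyl-H3K9 detected by AlphaScreen using anti-H3K9me1 antibody.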
Sfp PPTase inh: qHTS Assay for Inhibitors of Bacillus subtilis Sfp phosphopantetheinyl transferase (PPTase); 3.5% of 310,000 active; Biochemical Sfp PPTase activity, qHTS; Potency, µM, without a hit: largest response in the series, negative = inhibition, hits mostly inhibitors; 4'-phosphopantetheinyl transferase ffp (Bacillus subtilis), Q9F4F7;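 further: the enzyme is Sfp with the accession as filed and its product quenches rhodamine fluorescence; potency means the concentration at half of the fitted maximal effect; 0% = enzyme reaction without inhibitor and -100% = no enzyme wells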
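Sfp 15 nM + cpd, 15 min RT; start w/ rhodamine-CoA 5 uM, BHQ-2-YbbR 12.5 uM (final); 50 mM Hepes pH 7.6, 10 mM MgCl2, 0.01% NP-40, 0.01% BSA; read 525/598 nm at 0 and 30 min.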
Numbers without * were called inactive; u = inconclusive; x = not tested or not shown; [ ] = another dose, or the depositor's remark. The list is not random: actives were taken first. Their share in the collection is about 11%. Unless noted, the call rests on the fitted dose curve; in most records, active means well fitted curve in the direction sought with a large enough effect; inconclusive means small, poorly fitted or top-dose-only effect, or another doubt; inactive means no such curve, though single readings can be large; an effect the other way counts as inactive or inconclusive. Unless noted, on the % scale 0 is the no-effect control and ±100 the full control effect.

SMILES	Tau fibril FP	Tau ThT inhib	Tau fluor cs	Coupling enz	G9a inh	Sfp PPTase inh
Cc1cc(NC(=O)CCc2ccc(-c3ccccc3)o2)no1	x	x	x	-2	x	-28%
Cc1ccc(C(c2nnnn2C2CCCC2)N2c3ccccc3CC2C)cc1 (stereo unspecified)	13%	-9%	-20%	2	71µM*	9%
CCCCn1c(N)c(N(CCOC)C(=O)CN2c3ccccc3CC2C)c(=O)[nH]c1=O (stereo unspecified)	-4%	u	-9%	1	20µM*	19%
COc1ccc2cc(C(=O)NCc3ccco3)c(=O)oc2c1	3%	-10%	-1%	1	-29%[59 µM]	-1%
O=C(Nc1nccs1)c1ccccn1	-2%	-4%	2%	-3	u	79µM*
O=C(O)c1cccnc1-c1ncccc1C(=O)O	-8%	0%	4%	3	56µM*	u
Cn1c(CCC(=O)Nc2cc(S(C)(=O)=O)ccc2Cl)nc2cc(S(=O)(=O)N3CCOCC3)ccc21	x	x	x	x	10µM*	x
CC1=NN(C(N)=S)C(=O)C1N=Nc1cccc(C)c1 (stereo unspecified)	0%	u	-13%	-2	31%[59 µM]	0%
COc1ccc(N2CCN(C(=O)COC(=O)CCOc3cc(C)ccc3C)CC2)cc1	x	x	x	x	10µM*	x
N[C@](CC1c2ccccc2Oc2ccccc21)(C(=O)O)[C@H]1C[C@@H]1C(=O)O	0%	9%	3%	x	17%[59 µM]	u
CCCSc1ncnc2c1c(-c1ccccc1)cn2-c1ccccc1OC	-6%	-6%	-14%	x	-2%[59 µM]	x
COc1ccc(CCNCC(O)c2ccccc2)cc1 (stereo unspecified)	1%	-1%	-7%	-1	14µM*	-16%
CCOc1cc(OCC)cc(C(=O)Nc2cccc(C(C)=O)c2)c1	-12%	2%	-15%	0	-48%[59 µM]	-7%
Cc1c(CCC(=O)O)c(=O)oc2c(C)c3occ(-c4ccc(Br)cc4)c3cc12	x	x	x	-8	45µM*	-21%
COc1ccc(-n2cc(-c3ccc(Cl)cc3)[nH]c2=S)cc1	-9%	u	-7%	0	x	2%
CC(=O)NC1C(=O)N=C(SC(C)C(=O)Nc2cccc(Cl)c2)NC1=O (stereo unspecified)	-10%	-14%	-5%	5	5%[12.7 µM]	-2%
Cc1ccc(S(=O)(=O)c2nc(-c3ccc(F)cc3)oc2SCC(=O)NCC2CCCO2)cc1 (stereo unspecified)	-10%	-7%	-9%	10	u	-15%
CCN(CC)c1ccc(NC(=O)CN(C)S(=O)(=O)c2cccc3nsnc23)c(C)c1	0%	u	u	x	18µM*	x
CCOC(=O)C1=C(C)N=c2s/c(=C\c3ccc(OCC(=O)O)c(OC)c3)c(=O)n2C1c1ccc(OC)cc1 (stereo unspecified)	x	x	x	3	56µM*	-2%
C/C=C/c1ccc(OCCCCN2CC(C)CC(C)C2)c(OC)c1 (stereo unspecified)	-6%	-7%	-8%	1	2.2µM*	u
COc1ccc(NC(=O)CSc2nc(-c3ccc(OC)cc3)cc(=O)[nH]2)cc1	-12%	7%	7%	x	36%[59 µM]	x
CCOc1ccc(NC(=O)CSc2nc3ccsc3c(=O)n2C(C)CC)cc1 (stereo unspecified)	-15%	1%	-12%	x	8%[59 µM]	x
C=CCc1ccccc1OCC(O)CN1CCN(C(=O)OCC)CC1 (stereo unspecified)	-8%	-8%	-6%	-2	29%[2.33 µM]	-13%
Cc1ccc(CN2C(=O)N/C(=C/c3ccc(-c4ccc(C(=O)O)cc4)o3)C2=O)cc1	-2%	x	u	7	50µM*	18µM*
CCOC(=O)NN1C(=O)c2ccccc2NC1c1cccs1 (stereo unspecified)	x	x	x	2	-3%	12%
CCN(C(=O)c1cnc(N2CCN(c3ncccn3)CC2)c2ccccc12)c1cccc(Cl)c1	5%	-13%	-6%	-9	0%	40µM*

Assay outcomes as filed in PubChem BioAssay.
